One may read the AC50 as the midpoint of the concentration-response curve, whichever way the signal moves.

Activity calls are given as the source filed them. The calls were made as follows: active = hit-call score of the fitted dose curve at least 0.9, where 1 is the maximum; inactive = score below 0.9.

Details in all cases: actives raise or lower the signal
Test [1] in a line: CEETOX_H295R_11DCORT_noMTC: CeeTox H295R High-throughput Steroidogenesis Assay for 11-Deoxycortisol (11DCORT), maximum tolerated concentration (MTC) filtered results only (AID 2283911). In short, it runs like this:
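Forskolin-primed (10 uM, 48 h) H295R adrenal cells are dosed for 48 h at 0.1% DMSO; medium 11-deoxycortisol is quantified by LC-MS/MS against a 7-point standard curve, with activity fitted in both directions versus DMSO.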

Test [2] is described as follows: CEETOX_H295R_OHPREG_noMTC: CeeTox H295R High-throughput Steroidogenesis Assay for OH-Pregnenolone (OHPREG), maximum tolerated concentration (MTC) filtered results only (AID 2283912). The gist of the method: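 Steroidogenesis in H295R cells (OECD 456, modified): after 48 h forskolin priming and 48 h chemical treatment, secreted 17alpha-hydroxypregnenolone is measured by HPLC-MS/MS. Activity is fitted in both directions against DMSO; concentrations are not filtered by MTT-based MTC.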

Test [3] can be described thus: CEETOX_H295R_OHPROG_noMTC: CeeTox H295R High-throughput Steroidogenesis Assay for OH-Progesterone (OHPROG), maximum tolerated concentration (MTC) filtered results only (AID 2283914). The gist of the method:
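Forskolin 10 uM, 48 h prestim → test cmpd in DMSO (0.1% final), 48 h → medium MTBE extraction → LC-MS/MS quant of 17alpha-OH-progesterone. Bidirectional fit vs DMSO; no MTT-based MTC filtering.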

Test [4] is described as follows: CEETOX_H295R_CORTISOL_noMTC: CeeTox H295R High-throughput Steroidogenesis Assay for Cortisol, maximum tolerated concentration (MTC) filtered results only (AID 2283916). In short, it runs like this: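 Cortisol secretion measured by LC-MS/MS after 48 h chemical treatment (final 0.1% DMSO) of forskolin-primed (10 uM, 48 h) H295R cells; gain or loss fitted relative to DMSO, without maximum-tolerated-concentration filtering.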

The nature of test [5]: CEETOX_H295R_ANDR_noMTC: CeeTox H295R High-throughput Steroidogenesis Assay for Androstenedione (ANDR), maximum tolerated concentration (MTC) filtered results only (AID 2283915). In short, it runs like this:
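H295R cells, passage 10 or below, prestimulated 48 h with 10 uM forskolin, then exposed 48 h to chemical in 0.1% DMSO. Medium androstenedione extracted with MTBE, quantified by HPLC-MS/MS; concentrations not MTC-filtered; bidirectional fit versus DMSO.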

`c1ccc2c(c1)Cc1ccccc1-2`: the result in test [1], in test [2], in test [3] and in test [4] was inactive.

For `Cc1cc(CCN2CCN(c3nsc4ccccc34)CC2)cc2c1NC(=O)CC2(C)C`, the values for the AC50 in test [1], in test [3] and in test [4] were 11.2 µM (active), 0.756 µM (active) and 10 µM (active), respectively. The call in test [2] and in test [5] was inactive.

The record behind these values is PubChem BioAssay (EPA / NIEHS).
